Compound activity deposited in PubChem BioAssay by National Center for Advancing Translational Sciences (NCATS).
Pf Dd2 inh: qHTS Primary assay for Inhibitors of Plasmodium falciparum Dd2 growth in vitro | P. falciparum Dd2 growth, SYBR Green, 72 h | Potency, µM (doses to about 28.9 µM), actives largely listed as inhibitors | 120,000 tested, 4.3% active | AID 1347417, 2020; active = well fitted inhibition curve with a large enough effect; note: nearly all actives have a fitted effect of over 65% in size
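Readout: SYBR Green fluorescence, 485 nm excitation, 535 nm emission, after ~16 h lysis at 37C. Before that, Dd2-infected red cells (2.5% hematocrit) grew 72 h with compound, 29 uM top final concentration.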
A number is an active result; [ ] = dose if it differs, or a comment. The sample as a whole holds a higher share of hits than the screen did.

What do the screens show for `O=C(Nc1ccc(O)c(-c2nc3ccccc3o2)c1)c1cccs1`?
Pf Dd2 inh: inactive

What do the screens show for `Cc1ccc(C)c(NC(=O)CCc2nc(-c3ccc(C(C)(C)C)cc3)no2)c1`?
Pf Dd2 inh: inactive

Results for O=C1NC2(Cc3ccccc31)CN(CC1CCOCC1)C2 ?
Pf Dd2 inh: inactive

How did CN(C)c1ccc(-c2nc3ccc(Cl)cn3c2Nc2ccc3c(c2)OCCO3)cc1 do in these assays?
Pf Dd2 inh: inactive

Results for CC1=NS(=O)(=O)N(C)C=C1C(=O)OCc1nc(-c2cccc(Cl)c2)no1 ?
Pf Dd2 inh: inactive

Results for COc1ccc(S(=O)(=O)N2CCC3(CC2)CC(CC(=O)N2CCCC2)CCO3)cc1 (stereo unspecified) ?
Pf Dd2 inh: inactive

Results for COCCNC(=O)c1cc2c(Cl)nc3ccc(C)cc3c2s1 ?
Pf Dd2 inh: inactive

How did COc1cccc(N2C(=O)CSC23C(=O)N(Cc2ccccc2F)c2ccccc23)c1 (stereo unspecified) do in these assays?
Pf Dd2 inh: inactive

How did O=C(NC1CCN(c2cc(-c3ccc(Cl)cc3)[nH]n2)C1)c1ccccc1F (stereo unspecified) do in these assays?
Pf Dd2 inh: inactive

Results for COc1ccc(NC(=O)O[C@@H]2CC[C@]3(C)C(CC[C@@H](O)[C@H]3CC(=O)N3CC[C@@H](O)C3)[C@]2(C)CO)cc1 (stereo partly specified) ?
Pf Dd2 inh: inactive

What do the screens show for `COc1cccc(NC(=O)O[C@@H]2CC[C@]3(C)C(CC[C@@H](O)[C@H]3CC(=O)N3CC[C@H](NC(C)=O)C3)[C@]2(C)CO)c1` (stereo partly specified)?
Pf Dd2 inh: inactive

Results for Cc1cccc(C(=O)N2CCc3cc(CNC(=O)CSc4ccccc4)ccc32)c1 ?
Pf Dd2 inh: inactive

Results for Cc1cnc(C(=O)N2CCCN(S(=O)(=O)c3ccccc3)CCC(=O)NCC2)cn1 ?
Pf Dd2 inh: inactive

Results for COc1cccc(NC(=O)Cn2nc3n(c2=O)CCCCC3)c1 ?
Pf Dd2 inh: inactive

How did O=C1Nc2ccccc2C12CN(S(=O)(=O)c1cccs1)C2 do in these assays?
Pf Dd2 inh: inactive

Results for COc1ccc(CNC(=O)N2CC(c3nc(CCOCC4CCOCC4)no3)C2)cc1 ?
Pf Dd2 inh: inactive

What do the screens show for `O=C(NCCOc1ccccc1)c1cnc2n1CCN(Cc1ccccc1O)CC2`?
Pf Dd2 inh: inactive

How did O=C(NC1CCCCC1)O[C@@H]1CO[C@H]2[C@@H]1OC[C@@H]2n1nnnc1SCc1ccco1 do in these assays?
Pf Dd2 inh: inactive

What do the screens show for `CN(c1ccccc1)c1ccc2nnc(-c3cc(C(=O)NCc4ccncc4)ccn3)n2n1`?
Pf Dd2 inh: inactive

What do the screens show for `Cc1nc(-c2ccncc2)ncc1C(C)NC(=O)C1=NN(C)C(=O)CC1` (stereo unspecified)?
Pf Dd2 inh: inactive

How did Cc1ccc(CN2CCC3(CC2)CN[S+](=O)([O-])c2ccccc2N3)cc1 do in these assays?
Pf Dd2 inh: 5µM

How did O=C(NCc1ccc(F)cc1)c1nc(-c2cc(Cl)cc(Cl)c2)c2ccccn12 do in these assays?
Pf Dd2 inh: 10µM

Results for CCOc1ccc(-c2ccc(NS(=O)(=O)c3ccc(C)cc3)cc2)nn1 ?
Pf Dd2 inh: 10µM

Results for COc1ccc(CN2CCc3nn(CC4CC4)c(=O)n3CC2)c(Cl)c1OC ?
Pf Dd2 inh: inactive

How did CN(Cc1nccn1Cc1ccccc1)C(=O)c1cccc(-n2cnnc2)c1 do in these assays?
Pf Dd2 inh: inactive

How did CN1CCC(C(=O)N2Cc3ccccc3CC3(CCCCN3CC3CCNCC3)C2)CC1 (stereo unspecified) do in these assays?
Pf Dd2 inh: inactive

Results for O=C(COc1ccc(Cl)cc1Cl)N1CCC(N2CCOC2=O)CC1 ?
Pf Dd2 inh: inactive

Results for Cc1noc(C)c1S(=O)(=O)N1CCC(N2CCOC2=O)CC1 ?
Pf Dd2 inh: inactive

What do the screens show for `CCN(CC)C(=O)CSc1nc(-c2ccccc2F)nc2c1Cc1c(CO)cnc(C)c1O2`?
Pf Dd2 inh: 11µM

What do the screens show for `Cc1cccc2nc(-c3ccccn3)c(Nc3ccccc3)n12`?
Pf Dd2 inh: 7.08µM

Results for NS(=O)(=O)c1ccc(CNc2nccc(-c3cccnc3)n2)cc1 ?
Pf Dd2 inh: inactive

What do the screens show for `C#CCOc1ccccc1-c1c(-c2ccccc2)ncn1CCCO`?
Pf Dd2 inh: inactive

Results for CCC(=O)Nc1ccc(C2(C(=O)N3CCN(c4ccccc4F)CC3)CCC2)cc1 ?
Pf Dd2 inh: inactive

Results for COc1ccc(-c2cc(C[C@H]3CNCC[C@H]3CC(=O)N3CCOCC3)no2)cc1 ?
Pf Dd2 inh: inactive

How did Cc1ccc(-c2cc(C(=O)N3CCCC3c3nncn3C(C)C)[nH]n2)cc1 (stereo unspecified) do in these assays?
Pf Dd2 inh: inactive

How did CCN1c2cc(C(=O)NC3CCCC3)ccc2C(=O)N2CCCCCC21 (stereo unspecified) do in these assays?
Pf Dd2 inh: inactive

Results for COC[C@@]12CC[C@@H](N3CCOCC3)C[C@H]1CCN(c1nccc(N)n1)C2 ?
Pf Dd2 inh: inactive

What do the screens show for `Cc1ccc(NC(=O)CN2C(=O)CCSc3ccccc32)c(C)c1`?
Pf Dd2 inh: inactive

Results for COc1ccc(C(=O)N2CCC3(CC2)NC(=O)N(c2ccccc2Cl)N3)cc1F ?
Pf Dd2 inh: inactive

What do the screens show for `CCN(CC)C(=O)c1cc2c(n1C)CCN(Cc1ccc(F)cc1)C2`?
Pf Dd2 inh: 8.9µM

Results for COc1cccc(NC(=O)Cn2c(C)cc3nc4n(c(=O)c32)CCC4)c1 ?
Pf Dd2 inh: inactive

Results for COc1cccc(/C=C/C(=O)Nc2ccc3nc(N4CCN(C)CC4)cc(C)c3c2)c1OC ?
Pf Dd2 inh: 1.3µM

How did O=C(Cn1cccc1-c1nc(-c2ccc(F)cc2)no1)N1CCN(c2ccccc2F)CC1 do in these assays?
Pf Dd2 inh: inactive

Results for CCCC(=O)Nc1nc2c(s1)CC(C(C)(C)C)CC2 (stereo unspecified) ?
Pf Dd2 inh: 13µM

Results for O=C(Cc1cccc(F)c1)N1CCCC(c2nc(C3CCOCC3)no2)C1 (stereo unspecified) ?
Pf Dd2 inh: inactive

What do the screens show for `Cc1cccc(/C=C/c2onc(C)c2S(=O)(=O)N2CCC(C(=O)N3CCC(C)CC3)CC2)c1`?
Pf Dd2 inh: inactive

What do the screens show for `O=C1N[C@@H]2CCN(C(=O)c3cccs3)[C@@H]2C(=O)N1c1ccc(Oc2ccccc2)cc1`?
Pf Dd2 inh: inactive

Results for Cc1ccncc1C(=O)N1CCn2c(nnc2[C@@H]2C[C@@H](O)CN2Cc2ccccc2)C1 ?
Pf Dd2 inh: inactive

Results for Cc1noc([C@@H]2CN(C(=O)Cc3ccsc3)C[C@H]2C(N)=O)n1 ?
Pf Dd2 inh: inactive

Results for Cc1nc(-c2cccc(Cl)c2)n(CC(=O)Nc2cccc(C(C)C)c2)c(=O)c1CCO ?
Pf Dd2 inh: 5µM

What do the screens show for `COc1cc(CN2CCC3(CC2)CN(c2ccncn2)CC3CO)ccc1F` (stereo unspecified)?
Pf Dd2 inh: inactive
